Assay outcomes as filed in PubChem BioAssay.
Rows were chosen to be rich in hits. Some 2.9% of all compounds tested hit in one or more screens of this group.
pPAFAH FP inh = pPAFAH enzyme inhibitors, primary screen, biochemical, fluorescence polarization, human; Platelet-activating factor acetylhydrolase (Homo sapiens), Q13093; recombinant pPAFAH, FP-rhodamine probe fluorescence polarization; inhibition, % at 3.39 µM; actives 1.5% (n = 330,000); AID 463082, 2010;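 active = inhibition above the mean inhibition across the screen plus 3 SD, cut at about 25% in these data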;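 note: inhibitors block binding of the rhodamine activity-based probe so polarization drops; 0% = enzyme with DMSO and 100% = wells lacking pPAFAH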
Target sequence (Q13093 whole entry, looked up): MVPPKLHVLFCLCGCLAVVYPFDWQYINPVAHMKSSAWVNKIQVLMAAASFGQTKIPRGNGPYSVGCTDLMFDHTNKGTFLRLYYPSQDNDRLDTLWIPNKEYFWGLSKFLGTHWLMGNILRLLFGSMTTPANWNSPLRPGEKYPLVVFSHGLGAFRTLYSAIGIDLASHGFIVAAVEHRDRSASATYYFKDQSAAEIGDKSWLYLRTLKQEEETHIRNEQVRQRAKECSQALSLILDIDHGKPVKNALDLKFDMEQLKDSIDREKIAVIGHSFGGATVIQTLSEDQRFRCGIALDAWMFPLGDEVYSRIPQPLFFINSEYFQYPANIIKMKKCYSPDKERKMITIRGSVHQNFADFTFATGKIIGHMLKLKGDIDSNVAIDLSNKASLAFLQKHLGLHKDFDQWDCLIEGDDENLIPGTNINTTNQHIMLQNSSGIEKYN
PAFAH1B2 FP inh = PAFAH1B2 enzyme inhibitors, primary screen, biochemical, fluorescence polarization, human | Platelet-activating factor acetylhydrolase IB subunit alpha2 (Homo sapiens), P68402 | recombinant PAFAH1B2, FP-rhodamine activity probe | inhibition, % at 3.39 µM | actives 1.2% (n = 340,000) | AID 492953, 2010;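 active = inhibition above the mean of all tested compounds plus 3 SD, cut at about 24% in these data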;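 note: 0% = enzyme with DMSO and 100% = wells lacking PAFAH1B2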
Target sequence (P68402 whole entry, looked up): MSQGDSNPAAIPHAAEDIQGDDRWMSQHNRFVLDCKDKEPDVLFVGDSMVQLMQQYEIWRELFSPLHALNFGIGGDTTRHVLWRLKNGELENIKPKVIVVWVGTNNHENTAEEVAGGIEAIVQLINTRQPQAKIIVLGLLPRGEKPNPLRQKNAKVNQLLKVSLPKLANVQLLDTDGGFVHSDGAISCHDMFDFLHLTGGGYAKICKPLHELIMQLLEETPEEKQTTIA
PAFAH2 inh = PAFAH2 enzyme inhibitors, primary screen, biochemical, fluorescence polarization, human; recombinant PAFAH2, FP-rhodamine activity probe; Platelet-activating factor acetylhydrolase 2, cytoplasmic (Homo sapiens), Q99487; actives 0.99% (n = 340,000); AID 492956, 2010; inhibition, % at 3.39 µM;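 active = inhibition above the mean over all tested compounds plus 3 SD, cut at about 30% in these data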;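 note: inhibitors block probe labeling of enzyme so polarization drops; 0% = enzyme with DMSO and 100% = wells lacking PAFAH2 protein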
PAFAH1B3 inh = PAFAH1B3 enzyme inhibitors, primary screen, biochemical, fluorescence polarization, human; recombinant PAFAH1B3, FP-rhodamine probe; inhibition, % at 3.39 µM; AID 492972, 2010; actives 0.28% (n = 340,000); Platelet-activating factor acetylhydrolase IB subunit alpha1 (Homo sapiens), Q15102;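 active = inhibition above the screen-wide average of all tested compounds plus 3 SD, cut at about 25% in these data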;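 note: 0% = enzyme with DMSO only and 100% = wells lacking PAFAH1B3 protein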
PME-1 inh = PME-1 inhibitors via competitive probe labeling, primary screen, biochemical, fluorescence polarization, FP-Rh probe, HTS; recombinant PME-1; actives 0.53% (n = 320,000); inhibition, % at 5.9 µM;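 active = inhibition above the campaign mean of all compounds plus 3 SD, cut at about 26% in these data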;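 note: competitive labeling of PME-1 active site by serine hydrolase directed probe; 0% = PME-1 with DMSO and 100% = wells lacking PME-1 enzyme; inhibitors block probe labeling so polarization falls and inhibition rises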
Fam108B inh = mouse Fam108B serine hydrolase inhibitors, primary screen, counter-screen for RBBP9 inhibitor project, biochemical, fluorescence polarization | recombinant Fam108B, FP-Rh probe fluorescence polarization | actives 0.33% (n = 300,000) | inhibition, % at 9.51 µM;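 active = inhibition above the screen mean inhibition plus 3 SD, computed separately per campaign, cut at about 18% in these data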;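 note: inhibitors lower polarization as less probe binds the enzyme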
Numbers without * were called inactive; x = no result shown.

SMILES | pPAFAH FP inh | PAFAH1B2 FP inh | PAFAH2 inh | PAFAH1B3 inh | PME-1 inh | Fam108B inh
O=C(O)CCN1C(=O)/C(=C\c2cccc(OCc3ccccc3)c2)SC1=S | 11 | 27* | -2 | 7 | 1 | -5
O=C(Cn1cnc2scc(-c3ccccc3)c2c1=O)NCc1ccco1 | 25* | -2 | -1 | 0 | -4 | -4
COc1ccc(CCn2nnnc2CN2CCN(C(=O)c3ccco3)CC2)cc1OC | 5 | 2 | -4 | 6 | -2 | -2
Cc1ccc(SCC(=O)OCC(=O)N(C)CC(=O)Nc2ccccc2Cl)cc1C | 34* | 5 | -1 | 7 | 2 | 1
CCCc1c(O)nc(SCC(=O)NCc2ccco2)[nH]c1=O | 1 | 3 | 4 | 1 | -8 | -2
O=C(N/N=C/c1ccncc1)c1cccs1 | 3 | 4 | 0 | 2 | 3 | 0
Cc1ncc(CSc2nccc(=O)[nH]2)c(CO)c1O | 2 | 6 | -4 | 0 | 2 | -3
Cc1cc(Br)ccc1OCC(=O)NNC(=O)Cc1ccccc1 | 2 | 1 | 14 | -4 | 0 | 4
Cc1ccccc1OCC(=O)NC(=S)Nc1cccc2cc(O)ccc12 | 10 | 6 | -12 | 4 | 28* | -1
COc1ccc(C2CC3(O)NC(=O)C(C#N)(C3C)C2(C#N)C#N)cc1 (stereo not drawn) | 3 | x | x | x | -3 | 3
Cc1ccc(-c2noc(CSc3nnc(Cc4ccccc4)n3-c3ccc(Cl)cc3)n2)cc1 | 25* | 20 | -2 | -4 | -4 | -6
Cc1ccccc1SC1CCN(C(=O)C2CCC(=O)N(C3CC3)C2)CC1 (stereo not drawn) | 2 | 1 | 1 | 12 | -3 | -3
CCS(=O)(=O)Nc1ccc(C2=NN(S(=O)(=O)CC)C(c3cccs3)C2)cc1 (stereo not drawn) | 1 | -3 | 1 | 5 | -5 | -4
CCOc1ccc(NS(=O)(=O)c2ccc(SC)cc2)cc1 | 34* | -1 | -6 | 4 | -5 | -8
Cc1nc2ccccn2c1-c1ccnn1S(=O)(=O)c1ccc(F)cc1 | 3 | 31* | 12 | -3 | 5 | 1
O=C(CSc1cc(Cl)ccc1Cl)NCCCn1ccnc1 | 6 | 0 | 0 | 5 | 2 | 3
CC1CCN(C(=O)c2[nH]cnc2C(=O)N[C@@H](Cc2ccccc2)C(=O)OC(C)(C)C)CC1 | -1 | -3 | 1 | 8 | -11 | -2
Cc1ccccc1C1=C/C(=C(\SS/C(C(=O)c2ccc(OCC(=O)O)c(Cl)c2Cl)=C2\C=C(c3ccccc3C)SS2)C(=O)c2ccc(OCC(=O)O)c(Cl)c2Cl)SS1 | x | 26* | 34* | 25 | x | x
Cc1ccc(S(=O)(=O)N2CCCC2c2nc3ccccc3s2)cc1 (stereo not drawn) | 31* | 7 | 7 | 3 | 3 | -4
CC(=O)Oc1ccc(-c2nc3ccccc3c(=O)o2)cc1 | -1 | 3 | 19 | 11 | -9 | -2
COCCCNC(=O)CN1C(=O)COc2ccc(S(=O)(=O)N3CC(C)CC(C)C3)cc21 (stereo not drawn) | 3 | 5 | 1 | 9 | 5 | -2
CCOC(=O)c1c(C)[nH]c(C2=NNC(=Nc3ccc(OCC)cc3)SC2)c1C | 9 | 3 | -5 | 13 | 28* | 7
O=c1ccc2ccc(Oc3ccc([N+](=O)[O-])cc3[N+](=O)[O-])cc2o1 | 10 | x | x | x | 42* | 2
Cc1ccc(S(=O)(=O)N2CCOCC2)cc1NC(=O)COC(=O)CNC(=O)c1ccc(Oc2ccccc2)cc1 | 28* | -2 | 4 | 4 | 4 | -3
COc1ccc([C@H]2[C@H](C(=O)C(C)(C)C)N3N=Cc4ccccc4C3[C@]23N=C(c2ccccc2)OC3=O)cc1 (stereo partly drawn) | -3 | 4 | 0 | 4 | -3 | -5
SMILES | pPAFAH FP inh | PAFAH1B2 FP inh | PAFAH2 inh | PAFAH1B3 inh | PME-1 inh | Fam108B inh
Cn1c(-c2cc(Cl)ccc2O)nc2c1c(=O)[nH]c(=O)n2Cc1ccccc1 | 4 | x | x | x | 11 | -5
O=C1OCc2cc(NC(=O)C34CC5CC(CC(C5)C3)C4)ccc21 | 0 | 8 | 10 | -2 | -2 | 1
CC(C)c1ccc2[nH]c(O)c(N=NC(=O)c3cccc(S(=O)(=O)N4CCCCC4)c3)c2c1 | 5 | -2 | -1 | -2 | 53* | 8
COc1cccc(/C=C/C(=O)Nc2ccc3[nH]c(=O)[nH]c3c2)c1 | 12 | 2 | 4 | 0 | 3 | 6
COCC(=O)N(Cc1cc2ccc(C)cc2[nH]c1=O)c1ccc(OC)cc1 | 10 | 1 | -6 | 15 | -1 | 1
NNC(=O)c1cc(O)c(O)c(O)c1 | 30* | 7 | 2 | 10 | -12 | 1
CCOC(=O)CC(c1ccc(N)cc1)n1c(C)ccc1C (stereo not drawn) | -1 | 2 | 3 | -2 | -3 | 0
Cc1noc(C)c1CCC(=O)Nc1c(C(C)C)cccc1C(C)C | 0 | -9 | 8 | 4 | 10 | x
CC(=O)c1cnc(N(C)C)s1 | -2 | 5 | 9 | 7 | -2 | 3
O=C(NCc1cc(C(F)(F)F)ccc1Cl)c1cccc2c1C(=O)c1ccc(-c3ccc(OC(F)(F)F)cc3)cc1S2(=O)=O | 5 | x | x | x | x | x
COCCN1C(=O)N[C@@H](c2ccccc2)[C@H](C(C)=O)[C@H]1C | 4 | 3 | -1 | -2 | -2 | 6
Clc1ccc(SCCn2ccnc2)cc1 | 0 | 35* | 1 | 7 | -1 | 0
Cc1c(NC(=O)c2ccc(NS(=O)(=O)c3ccccc3)cc2)c(=O)n(-c2ccccc2)n1C | 8 | 5 | 8 | 0 | -1 | 0
COCCn1c(=O)[nH]c(=O)c2c1nc(-c1ccc(-c3ccc(Cl)cc3[N+](=O)[O-])o1)n2Cc1ccccc1 | 27* | 4 | 4 | 3 | 15 | 17
Cc1ccc(NS(=O)(=O)c2ccc(C(=O)NCCN3CCOCC3)cc2)cc1 | 25* | 7 | 6 | 3 | x | x
Nc1nc(SCc2ccc3c(c2)OCCO3)n[nH]1 | -2 | 8 | 7 | 1 | -3 | 3
c1ccc(CNn2nnnc2-c2ccccc2)cc1 | 4 | 11 | 2 | 3 | 4 | 2
Cc1nc2c(C(=O)NCCC3=CCCCC3)c[nH]n2c(=O)c1Cl | 28* | 12 | 9 | 15 | 4 | 7
O=Cc1ccc(C(=O)OCC(=O)NCCC2=CCCCC2)cc1 | 7 | -2 | 23 | 1 | 2 | 2
O=C(CCSCc1cccc(Cl)c1)NCCc1ccc(Cl)cc1 | 4 | 28* | 1 | 0 | 4 | -4
N/C(=N\OC(=O)Cc1ccccc1)c1ccc(Br)cc1 | 4 | 27* | -1 | 10 | -3 | -2
